Data as given in PubChem BioAssay AID540364 (The Scripps Research Institute Molecular Screening Center, 2011).
Hit rate of the full screen: of about 360,000 compounds, about 2,000 (0.56%) were called active.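 The calls were made as follows: active = activation above the average of all compounds screened plus 3 SD, cutoff fixed separately per campaign (cut at about 7.5% in these data); inactive = the rest.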 The entries come from a sample that favours actives as a whole.

test: FXN promoter activators, primary screen, cell-based, luciferase luminescence, HEK293 lucGAA850 (AID 540364); settings: HEK293 lucGAA850 FXN promoter luciferase reporter, 24 h; at 6 µM; hits give high values; percent of 10 µM SAHA response;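 also: 0% = DMSO wells and 100% = 10 µM SAHA wells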

Row | Compound | activation
1 | Nc1ccc(C(=O)Nc2ccccc2N)cc1 | 13.5% (active)
2 | COCCC(=O)Nc1ccc2c(c1)CN(C(=O)CCOC)CC2 | 0.49% (inactive)
3 | COc1cc2c(cc1OC)C(C(=O)Nc1cc(C)c(OC)c(C)c1)CC(=O)N2 (centres undefined) | 1.49% (inactive)
4 | O=C(NCc1cccnc1)Nc1cccc(NC(=O)NCc2cccnc2)c1F | 0.81% (inactive)
5 | Cc1ccc(NC(=O)C(CC(=O)O)C2CCCO2)c(C)c1 (centres undefined) | 0.8% (inactive)
6 | Cc1ccccc1-n1c(C)cc(/C=N/NC(=O)c2ccc(CN3CCOCC3)cc2)c1C | 0.54% (inactive)
7 | Cc1ccc(C(=O)N2CCC(n3nccc3NC(=O)Nc3cccc(F)c3)CC2)cn1 | -1.64% (inactive)
8 | COc1cc(Cn2c3ccc(NC(=O)CC(C)c4ccccc4)cc3c(=O)n2C)ccc1F (centres undefined) | -0.13% (inactive)
9 | CCC(C)N1C(=S)SC(C)(C)C1N(O)C(=O)NC1CCCCC1 (centres undefined) | 0.24% (inactive)
10 | O=C(NCC1(N2CCCCC2)CCCCC1)c1ccc(NS(=O)(=O)c2ccc(F)cc2)cc1 | 2.54% (inactive)
11 | CN(C)C(CNC(=O)c1cc(Br)c(Br)s1)c1ccco1 (centres undefined) | 0.51% (inactive)
12 | CCc1noc(C)c1C(=O)N1CCN(S(=O)(=O)c2cccc(C(F)(F)F)c2)CC1 | -0.49% (inactive)
13 | COC(=O)[C@]1(Cc2ccccc2)N[C@H](CN(C)S(=O)(=O)c2ccc(F)cc2)[C@@H]2C(=O)N(Cc3ccccc3)C(=O)[C@@H]21 | -3.95% (inactive)
14 | Cc1noc(C)c1NC(=O)Nc1ccc2c(c1)C(=O)N([C@H](C)CO)C[C@H](C)[C@@H](CN(C)S(=O)(=O)c1cn(C)cn1)O2 | 0.14% (inactive)
15 | CCN1C[C@@H]2[C@@H]3C(=O)N(Cc4ccccc4)C(=O)[C@@H]3[C@](C)(C1=O)N2C(=O)c1ccc(C(C)(C)C)cc1 | 1.3% (inactive)
16 | C=CCn1c(SCc2ccccc2)nc2c1c(=O)[nH]c(=O)n2C | 4.04% (inactive)
17 | CC(=O)c1ccc(N2CCN(C(=O)C3CCN(S(=O)(=O)c4ccc5c(c4)CC(C)N5C(=O)C4CC4)CC3)CC2)cc1 (centres undefined) | 1.92% (inactive)
18 | O=S(=O)(Nc1ccc2nc(-c3ccco3)[nH]c2c1)c1ccccc1 | 2.98% (inactive)
19 | Cc1nn(-c2ccccc2)c(C)c1/C=N/NC(=O)CSc1nc2ccccc2c(=O)n1-c1ccccc1 | 0.81% (inactive)
20 | CCOC(=O)c1ccc(N=C2SC(C(=O)NC)CC(=O)N2CCc2ccccc2)cc1 (centres undefined) | 0.94% (inactive)

Row | Compound | activation
21 | Cc1ccc(-n2c(C)cc(/C=C(\C#N)C(=O)NCC3CCCO3)c2C)cc1 (centres undefined) | 8.72% (active)
22 | Cc1ccc(N=C2SCCCN2C(=O)c2cccc(N3C(=O)CCC3=O)c2)cc1Cl | -0.64% (inactive)
23 | Cc1ccc(C(=O)NNc2ncnc3ccccc23)cc1 | 7.73% (active)
24 | CCN(CC)CCNC(=O)c1sc2ncn(CC(=O)Nc3ccc(C)c(Cl)c3)c(=O)c2c1C | 0.29% (inactive)
25 | CC1CC2=C(CC1/C=N/NC(N)=S)C(C)(C)CCC2 (centres undefined) | -2.98% (inactive)
26 | O=C(Cc1ccc(-n2c(=O)c3sccc3n(Cc3ccc(F)cc3)c2=O)cc1)NCc1ccco1 | -1.57% (inactive)
27 | c1ccc(-c2cc(-c3ccccc3)[nH]n2)cc1 | 10.4% (active)
28 | CCOc1ccc(N2C(=O)CC(N(CCc3ccc(OC)c(OC)c3)C(=S)Nc3ccccc3)C2=O)cc1 (centres undefined) | 8.9% (active)
29 | CC(C)CC(=O)N/C(N)=N/c1nc2ccccc2s1 | 4.47% (inactive)
30 | Cn1c(=NC(=O)c2ccc3c(c2)OCCO3)sc2cc(S(C)(=O)=O)ccc21 | -0.86% (inactive)
31 | O=C(NC1CCCC1)c1cc(-c2ccccc2)on1 | 8.61% (active)
32 | COc1ccc(-c2cc(C(=O)N(C)Cc3ccc(OC)c(OC)c3OC)c3ccccc3n2)cc1OC | -6.82% (inactive)
33 | CC1CCc2sc3nc(N4CCN(CCO)CC4)n4ncnc4c3c2C1 (centres undefined) | 7.88% (active)
34 | CCOc1cc(CNCc2ccccn2)ccc1OCC(=O)NC(C)(C)C | -1.18% (inactive)
35 | CC1=C(C(=O)N2CCOCC2)CC(CC(=O)NCc2cccc3ccccc23)C(=O)N1CCC1=CCCCC1 (centres undefined) | -1.16% (inactive)
36 | Fc1ccc2nc(N3CCCCC3)sc2c1 | 8.32% (active)
37 | Cc1ccc(C)c(NC(=O)c2ccc3nccnc3c2)c1 | -0.14% (inactive)
38 | Cc1c(NC(=O)CSc2cccc3cccnc23)c(=O)n(-c2ccccc2)n1C | 2.68% (inactive)
39 | O=C(NC1CCCCC1)c1cc(C2CC2)on1 | 2.15% (inactive)
40 | CCSC1(SCC)N=C(N)C2(C#N)C(c3ccccc3)NC(C)=CC12C#N (centres undefined) | -1.4% (inactive)

Row | Compound | activation
41 | CCCCn1c(SCC(=O)NCCc2ccc(OC)c(OC)c2)nc2c1c(=O)n(C)c(=O)n2C | 7.97% (active)
42 | CSc1nsc(SCC(=O)Nc2cc(C(=O)O)ccc2C)n1 | 0.88% (inactive)
43 | Cc1oc2c(F)c(F)c(F)c(F)c2c1S(=O)(=O)Nc1cccc(C(F)(F)F)c1 | -1.14% (inactive)
44 | CSCCC(NC(=O)COc1ccccc1)C(=O)OCC(=O)c1cc2ccccc2o1 (centres undefined) | -0.05% (inactive)
45 | CCCc1c(C(=O)O)cnn1-c1ccc(Cl)cc1 | -0.1% (inactive)
46 | CSc1ccc(-c2c(C#N)c(N)nc3c2c(C)nn3-c2ccccc2)cc1 | 0.67% (inactive)
47 | COc1ccc2cc(CCl)c(Cl)nc2c1 | 2.75% (inactive)
48 | O=[N+]([O-])/C=C/c1ccc2c(ccn2Cc2ccccc2)c1 | 15.3% (active)
49 | CCC1CO/C(=C(\C(=C(Cl)Cl)N2CCOCC2)[N+](=O)[O-])N1 (centres undefined) | 1.9% (inactive)
50 | COc1ccc2[nH]c(=O)c(CN(Cc3nnnn3CCc3ccccc3)CC3CCCO3)cc2c1 (centres undefined) | 7.67% (active)
51 | O=C1CSC2=NCN(c3ccccc3)CN12 | 1.46% (inactive)
52 | CCN1CCN(c2nc(Nc3cccc(F)c3)nc(N)c2[N+](=O)[O-])CC1 | 3.12% (inactive)
53 | Cc1ccc(-c2nnc(-n3nnc4ccccc43)c3ccccc23)cc1 | 3.17% (inactive)
54 | CC(=O)Nc1cc(-c2ccccc2N(C)C)cn2c(-c3ccc(F)c(Cl)c3)cnc12 | 1.24% (inactive)
55 | COc1ccc(C(CNC(=O)c2cc3c(s2)CCCC3)N2CCOCC2)cc1 (centres undefined) | 1.32% (inactive)
56 | COc1ccc(OCc2cc(C(=O)NCC3(C)COC3)no2)c(Cl)c1 | 4.24% (inactive)
57 | O=C(N/N=C/c1ccco1)c1csc2c1CCCC2 | 1.3% (inactive)
58 | CCOCCOCCC(C(=O)O)P(=O)(c1ccccc1)c1ccccc1 (centres undefined) | -1.43% (inactive)
59 | O=c1[nH]cnc2c1c(-c1ccccc1)cn2-c1ccc(F)cc1 | 8.36% (active)
